# PubChem BioAssay (NCATS)
# Records with an inconclusive call do not appear. Where a call stands in place of a potency, no number is given. Calls of active or inactive are those of the source. Unless noted, the call rests on the fitted dose curve; in most records, active means well fitted curve in the direction sought with a large enough effect; inconclusive means small, poorly fitted or top-dose-only effect, or another doubt; inactive means no such curve, though single readings can be large; an effect the other way counts as inactive or inconclusive.
# Experiments:
# [1] = qHTS to identify inhibitors of the type 1 interferon - major histocompatibility complex class I in skeletal muscle: primary screen against the NCATS Mechanism Interrogation Plate v5.0 (MIPE) Libary (AID 1347411); further: nearly all actives have a fitted effect of over 65% in size
# In short: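 Immortalized human myoblasts (C25cl48) with HiBit knocked into endogenous HLA-B*08:01 were stimulated with 4 ng/ml IFN-beta and given compounds in 11-point 1:3 titration from 46 uM. After 24 h at 37 C, lytic HiBiT luminescence was read.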
# [2] = Cytotoxicity counterscreen for inhibitors of SARS-CoV-2 cell entry (AID 1645845; calls by dose curve; further: nearly all actives have a fitted effect of over 50% in size)
# In short: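 Expi293F/hACE2 cells seeded overnight; cpd pin-transferred in DMSO, 1 h preincubation, + media, 48 h 37 C 5% CO2; ATPLite 1step luminescence; normalized to cells and no cells.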
# [3] = Confirmatory qHTS for VERO E6 Cytotoxicity Assay: Counterscreen for SARS-CoV-2 CPE Assay (AID 1508605; calls by dose curve; further: nearly all actives have a fitted effect of over 60% in size)
# [4] = Confirmatory qHTS for activators (rescue) of SARS-CoV-2 Cytopathic Effect (CPE) (AID 1508606; calls by dose curve; further: potency means the concentration at half of the fitted maximal effect; nearly all actives have a fitted effect of over 70% in size)
# [5] = HPAF-II Cancer Cell Toxicity qHTS against the NCATS CANVASS Library (AID 1347346); further: nearly all actives have a fitted effect of over 55% in size
# In short: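 HPAF-II cells at 1000 cells/well were treated with an 11-point concentration series for 72 hours at 37 degrees C. Viability read by CellTiter-Glo luminescence.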
# [6] = OV-SAHO Cancer Cell Toxicity qHTS against the NCATS CANVASS Library (AID 1347348); further: nearly all actives have a fitted effect of over 55% in size
# In short: (§1)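 In this cytotoxicity screen, 1000 cells per well rested 4 hours, then received compound (11 concentrations) for a 72-hour incubation; an ATP-dependent luminescent signal (CellTiter-Glo) was the endpoint.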
# [7] = Panc-1005 Cancer Cell Toxicity qHTS against the NCATS CANVASS Library (AID 1347349); further: nearly all actives have a fitted effect of over 60% in size
# In short: as §1
# [8] = U-118MG Cancer Cell Toxicity qHTS against the NCATS CANVASS Library (AID 1347351)
# In short: as §1
# [9] = UWB1.289-WTBRCA1 Cancer Cell Toxicity qHTS against the NCATS CANVASS Library (AID 1347354)
# In short: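 Cells at 1000/well were given compound 4 h after plating in an 11-point series. Viability was read by CellTiter-Glo luminescence after 72 h at 37 degrees C.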
# [10] = HPAF-II 24hr Apoptosis Induction qHTS against the NCATS CANVASS Library (AID 1347356)
# In short: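 HPAF-II cells (500/well) exposed to compounds in 11-point series for 24 h at 37 degrees C; caspase-3/7 activity read by Caspase-Glo luminescence after 15 min at room temperature. Doxorubicin titration as control.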
# [11] = HEK293 18hr Apoptosis Induction qHTS against the NCATS CANVASS Library (AID 1347357)
# In short: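 Caspase-3/7 luminescence (DEVD substrate, Caspase-Glo) after 18 h compound exposure of HEK293 cells, 500 cells/well; 11-point series; doxorubicin titration as control.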
# [12] = HEK293 24hr Apoptosis Induction qHTS against the NCATS CANVASS Library (AID 1347359)
# In short: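 HEK293 cells (500/well, DMEM + 10% FBS) were exposed to compounds in an 11-point series for 24 hours at 37 degrees C, then caspase-3/7 activity was read by Caspase-Glo DEVD luciferase luminescence after 15 min.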
# [13] = HPAF-II 18hr Apoptosis Induction qHTS against the NCATS CANVASS Library (AID 1347360)
# In short: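 Caspase-Glo 3/7 luminescence (DEVD substrate) after 15 min RT; HPAF-II, 500 cells/well, 18 h compound exposure at 37 degrees C, qHTS series; doxorubicin control 0.1nM - 4uM.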
# [14] = HEK293 12hr Apoptosis Induction qHTS against the NCATS CANVASS Library (AID 1347361)
# In short: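 500 HEK293 cells/well; cpds pin-transferred, 11-pt conc series; 12 h, 37 degrees C/5% CO2; Caspase-Glo 3/7 added, 15 min RT dark; luminescence.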
# [15] = target: Luciferin 4-monooxygenase (Photinus pyralis) (UniProt P08659); assay: Firefly luciferase counterscreen qHTS: Assay Interference Panel against the NCATS CANVASS Library (AID 1347363)
# Luciferin 4-monooxygenase (Photinus pyralis), sequence (P08659 whole entry, looked up): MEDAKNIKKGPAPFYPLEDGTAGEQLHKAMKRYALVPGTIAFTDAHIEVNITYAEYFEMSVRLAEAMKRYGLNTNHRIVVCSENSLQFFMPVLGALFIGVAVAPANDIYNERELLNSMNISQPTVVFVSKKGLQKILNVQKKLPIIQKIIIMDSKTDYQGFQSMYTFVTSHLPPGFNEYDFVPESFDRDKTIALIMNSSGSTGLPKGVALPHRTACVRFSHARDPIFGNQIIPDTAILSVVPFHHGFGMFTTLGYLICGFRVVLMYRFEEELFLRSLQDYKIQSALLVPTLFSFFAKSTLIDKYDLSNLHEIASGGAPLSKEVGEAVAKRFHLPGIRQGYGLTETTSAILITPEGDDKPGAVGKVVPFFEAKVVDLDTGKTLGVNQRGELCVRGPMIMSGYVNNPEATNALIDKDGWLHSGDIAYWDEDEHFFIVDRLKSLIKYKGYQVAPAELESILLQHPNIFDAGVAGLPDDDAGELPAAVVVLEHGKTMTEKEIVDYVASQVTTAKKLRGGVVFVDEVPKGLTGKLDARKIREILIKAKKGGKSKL
# In short: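 Purified P. pyralis luciferase was added to compounds (11-point series) preincubated 15 min at room temperature with substrate containing 0.013 mM D-luciferin and 0.013 mM ATP; luminescence was read after 5 min.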
# [16] = KB-8-5-11 Cancer Cell Toxicity qHTS against the NCATS CANVASS Library (AID 1347364); further: nearly all actives have a fitted effect of over 75% in size
# In short: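 KB-8-5-11 cells, 500/well in DMEM + 10% FBS, given compounds in an 11-point series. Incubated 72 h at 37 °C. Viability by CellTiter-Glo luminescence. Confirmation also run with 1 uM tariquidar.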
# [17] = KB-3-1 Cancer Cell Toxicity qHTS against the NCATS CANVASS Library (AID 1347366); further: nearly all actives have a fitted effect of over 75% in size
# In short: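 500 KB-3-1 cells/well; compounds pin-transferred, 11-pnt series; 72 hr, 37C/5% CO2; CellTiter-Glo, 10 min RT; luminescence read-out.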
# [18] = qHTS for ATAD5 Agonist screened against the NCATS CANVASS Library (AID 1347367)
# In short: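 Luminescence read-out: ATAD5-driven luciferase in stably transfected HEK 293T cells, which rises post-transcriptionally with DNA damage. Cells were exposed 16hr at 37C to test compound; a CellTiter-Fluor fluorescence read (1hr) measured viability first.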
# [19] = MCF7 Cancer Cell Toxicity qHTS against the NCATS CANVASS Library (AID 1347369)
# In short: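 Luminescent ATP signal (CellTiterGlo) served as the cytotoxicity read-out after MCF7 breast cancer cells had been incubated 72 hr at 37C with natural products in an 11-point titration.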
# [20] = Primary qHTS to identify inhibitors of SARS-CoV-2 cell entry (AID 1645846; calls by dose curve; further: nearly all actives have a fitted effect of over 45% in size); conditions: activity change, negative = inhibition: at 57.1 µM (top of the series) unless noted
# In short: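 HEK293-ACE2 (Expi293F, stable hACE2), 1500 cells/well, o/n 37C; cpd 23 nL pin, 1 h; MLV-PP w/ SARS-CoV-2-S (Wuhan-Hu-1, Δ19 C-term); 48 h 37C; Bright-Glo luminescence; normalized vs S-PP and bald PP.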
structure (smiles),measurement,setting,value
COc1cc(C(=O)N2CC[C@@H](O)[C@@H](N)C2)cc2nc(-c3cc4ccccc4n3CC3CC3)n(C)c12,Potency,[1],inactive
same,Potency,[2],inactive
CN1CCCCC1Cn1cc(C(=O)c2cc([N+](=O)[O-])ccc2I)c2ccccc21 (configuration not stated),Potency,[3],inactive
same,Potency,[4],10 µM (active)
COc1ccc2c(c1)c(CCN(C)C)cn2S(=O)(=O)c1ccccc1,Potency,[3],inactive
C/C=C1/CN2CC[C@]34C(=Nc5ccccc53)[C@@H]2C[C@@H]1[C@H]4C(=O)OC,Potency,[5],inactive
same,Potency,[6],inactive
same,Potency,[7],inactive
same,Potency,[8],inactive
same,Potency,[9],inactive
same,outcome,[10],inactive
same,Potency,[11],inactive
same,Potency,[12],inactive
same,outcome,[13],inactive
same,Potency,[14],inactive
same,outcome,[15],inactive
same,Potency,[16],inactive
same,Potency,[17],inactive
same,Potency,[18],inactive
same,Potency,[19],inactive
CN1C(=O)[C@]23CC4C(C)(C)[C@@]5(C[C@@]41CN2CC[C@@]3(C)O)C(=O)Nc1c5ccc2c1OC=CC(C)(C)O2 (some centres not stated),Potency,[5],inactive
same,Potency,[6],inactive
same,Potency,[7],inactive
same,Potency,[8],inactive
same,Potency,[9],inactive
same,outcome,[10],inactive
same,Potency,[11],inactive
same,Potency,[12],inactive
same,outcome,[13],inactive
same,Potency,[14],inactive
same,outcome,[15],inactive
same,Potency,[16],inactive
same,Potency,[17],inactive
same,Potency,[18],inactive
same,Potency,[19],inactive
COc1ccc(CCNCc2ccc(OC)c3ccccc23)cc1,Potency,[3],inactive
same,Potency,[4],11.2 µM (active)
C[C@H](Nc1ncnc2nc[nH]c12)c1nc2ccc(F)cc2c(=O)n1-c1ccccc1,"activity change, negative = inhibition",[20],-57.8%
CN1CN(c2ccccc2)C2(CCN(CCCC(=O)c3ccc(F)cc3)CC2)C1=O,Potency,[3],inactive
same,Potency,[4],7.08 µM (active)
NC(=O)[C@@H](CC1CC1)[C@@H](CCC(F)(F)F)C(=O)N[C@H]1N=C(c2ccccc2)c2cccc(F)c2NC1=O,Potency,[1],inactive
same,Potency,[2],inactive
same,"activity change, negative = inhibition",[20],-2.84%
C/C=C(\C)C(=O)O[C@H]1CC2C(=C1C)[C@H]1OC(=O)[C@](C)(O)[C@]1(O)[C@H](OC(=O)CCC)C[C@@]2(C)OC(C)=O (some centres not stated),Potency,[4],2.2 µM (active)
C/C(=C\c1csc(C)n1)[C@@H]1C[C@@H]2O[C@@H]2CCC[C@H](C)[C@H](O)[C@@H](C)C(=O)C(C)(C)[C@@H](O)CC(=O)O1,Potency,[1],inactive
same,Potency,[2],inactive
same,"activity change, negative = inhibition",[20],-70%
